Measured values reported in the supplement of paper PMC10849652.
About 8,800 targets were measured; listed, in parts, are those with a hit and a random draw of the rest. About 0.5% of all pairs of compound and target were hits. A number with no mark means an inactive call.

Tests used:
Assay in all cases: log2 fold change, soluble protein after heating vs DMSO (PISA); higher = thermal stabilisation; K562 lysate, 10 uM; active = over 0.2 and 3.5 SD of the protein, either way, in both replicates (recomputed)
erlotinib = compound: C#Cc1cccc(Nc2ncnc3cc(OCCOC)c(OCCOC)cc23)c1 [erlotinib]
Procedure, shortened: (§1)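 K562 pellets were dounce-homogenised in PBS pH 7.4 containing 1 mM MgCl2, and the crude extract, at 1 mg/mL protein, was exposed to 10 μM compound for 30 min. Aliquots were heated for 3 min across 48°C-58°C, pooled, brought to 0.5% NP-40 at 4°C and spun at 21,000xg for 90 min, with the supernatant taken as soluble protein. TMTpro 16plex LC-MS/MS with equalised channel sums quantified that protein. Values are log-two fold changes in thermal stability relative to solvent controls, taken from duplicates.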

[1] = compound: C/C(=N\NC(=O)C1=CC(=CC=C1)S(=O)(=O)N2CCOCC2)/C3=C(C=CC(=C3)Cl)O
Procedure, shortened: as §1

[2] = compound: C1=CC(=CC=C1C2=NC3=C(N2)C=C(C=C3)C(=O)N)OC4=CC=C(C=C4)Cl
Procedure, shortened: as §1

[3] = compound: C1=CC2=C(C=CC(=C2)/C=C\3/C(=O)NC(=NCC4=CC=CS4)S3)N=C1
Procedure, shortened: as §1

[4] = compound: C1=CC2=NC=CN=C2C=C1/C=C/3\C(=O)NC(=O)S3
Procedure, shortened: as §1

[5] = compound: C1=CC=C(C=C1)C2=NC(=C(N2)C3=CC=NC=C3)C4=CC(=C(C=C4)Cl)O
Procedure, shortened: as §1

[6] = compound: C1=CC=C2C(=C1)C3=NNC4=CC=CC(=C43)C2=O
Procedure, shortened: as §1

[7] = compound: C1CCN(C1)C(=O)NC2=CC=CC(=C2)NC3=NC=C(C(=N3)NCCC4=CN=CN4)Br
Procedure, shortened: as §1

[8] = compound: C1CN(CCC1(CC2=CC=C(C=C2)Cl)N)C3=NC=NC4=C3C=CN4
Procedure, shortened: as §1

IRAK-1-4 Inhibitor I = compound: C1COCCN1CCN2C3=CC=CC=C3N=C2NC(=O)C4=CC(=CC=C4)[N+](=O)[O-] [IRAK-1-4 Inhibitor I]
Procedure, shortened: as §1

ibrutinib = compound: C=CC(=O)N1CCC[C@@H](n2nc(-c3ccc(Oc4ccccc4)cc3)c3c(N)ncnc32)C1 [ibrutinib]
Procedure, shortened: as §1

[9] = compound: CC(=O)c1cnc2ccc(-c3cc(Cl)c(O)c(Cl)c3)nc2c1N[C@H]1CC[C@H](CN(C)C)CC1
Procedure, shortened: as §1

ralimetinib = compound: CC(C)(C)Cn1c(N)nc2ccc(-c3[nH]c(C(C)(C)C)nc3-c3ccc(F)cc3)nc21 [ralimetinib]
Procedure, shortened: as §1

[10] = compound: CC(C)(O)CC(=O)NCCn1ccc2ncnc(Nc3ccc(Oc4cccc(C(F)(F)F)c4)c(Cl)c3)c21
Procedure, shortened: as §1

[11] = compound: CC(C)C1=C2N=C(C=C(N2N=C1)NCC3=CC=CC=C3)NCCCCCCN
Procedure, shortened: as §1

[12] = compound: CC1=C(C(CC(=O)N1)C2=CC=C(C=C2)C(F)(F)F)C(=O)NC3=C(C=C4C(=C3)C=NN4)F
Procedure, shortened: as §1

[13] = compound: CC1=C(C2=C(C=C1)C(=O)C3=CC=CC=C3N2CCCN)C
Procedure, shortened: as §1

[14] = compound: CC1=C(C=C(C=C1)NC(=O)C2=CC(=CC=C2)C(C)(C)C#N)NC3=CC4=C(C=C3)N=CN(C4=O)C
Procedure, shortened: as §1

[15] = compound: CC1=C(C=C(C=C1)NC(=O)C2=CC(=CC=C2)N(C)C)NC(=O)C3=CC=C(C=C3)O
Procedure, shortened: as §1

[16] = compound: CC1=CC=C(C=C1)SC2=C3C=C(SC3=CN=C2)C(=O)N
Procedure, shortened: as §1

Chain of UniProt Q13509 (Q13509 whole entry, looked up): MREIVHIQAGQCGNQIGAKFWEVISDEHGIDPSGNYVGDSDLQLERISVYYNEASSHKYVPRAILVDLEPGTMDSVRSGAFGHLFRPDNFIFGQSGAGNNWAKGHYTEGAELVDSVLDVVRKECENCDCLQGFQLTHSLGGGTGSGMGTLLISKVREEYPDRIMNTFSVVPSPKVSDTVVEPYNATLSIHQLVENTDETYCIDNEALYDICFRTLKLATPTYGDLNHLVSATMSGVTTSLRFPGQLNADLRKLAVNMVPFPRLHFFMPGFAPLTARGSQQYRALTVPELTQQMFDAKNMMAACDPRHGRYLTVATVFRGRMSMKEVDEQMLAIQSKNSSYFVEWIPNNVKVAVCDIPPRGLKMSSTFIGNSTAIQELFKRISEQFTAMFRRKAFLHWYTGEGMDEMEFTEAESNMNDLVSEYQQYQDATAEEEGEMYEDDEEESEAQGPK
Chain of UniProt Q9UKE5 (Q9UKE5 whole entry, looked up): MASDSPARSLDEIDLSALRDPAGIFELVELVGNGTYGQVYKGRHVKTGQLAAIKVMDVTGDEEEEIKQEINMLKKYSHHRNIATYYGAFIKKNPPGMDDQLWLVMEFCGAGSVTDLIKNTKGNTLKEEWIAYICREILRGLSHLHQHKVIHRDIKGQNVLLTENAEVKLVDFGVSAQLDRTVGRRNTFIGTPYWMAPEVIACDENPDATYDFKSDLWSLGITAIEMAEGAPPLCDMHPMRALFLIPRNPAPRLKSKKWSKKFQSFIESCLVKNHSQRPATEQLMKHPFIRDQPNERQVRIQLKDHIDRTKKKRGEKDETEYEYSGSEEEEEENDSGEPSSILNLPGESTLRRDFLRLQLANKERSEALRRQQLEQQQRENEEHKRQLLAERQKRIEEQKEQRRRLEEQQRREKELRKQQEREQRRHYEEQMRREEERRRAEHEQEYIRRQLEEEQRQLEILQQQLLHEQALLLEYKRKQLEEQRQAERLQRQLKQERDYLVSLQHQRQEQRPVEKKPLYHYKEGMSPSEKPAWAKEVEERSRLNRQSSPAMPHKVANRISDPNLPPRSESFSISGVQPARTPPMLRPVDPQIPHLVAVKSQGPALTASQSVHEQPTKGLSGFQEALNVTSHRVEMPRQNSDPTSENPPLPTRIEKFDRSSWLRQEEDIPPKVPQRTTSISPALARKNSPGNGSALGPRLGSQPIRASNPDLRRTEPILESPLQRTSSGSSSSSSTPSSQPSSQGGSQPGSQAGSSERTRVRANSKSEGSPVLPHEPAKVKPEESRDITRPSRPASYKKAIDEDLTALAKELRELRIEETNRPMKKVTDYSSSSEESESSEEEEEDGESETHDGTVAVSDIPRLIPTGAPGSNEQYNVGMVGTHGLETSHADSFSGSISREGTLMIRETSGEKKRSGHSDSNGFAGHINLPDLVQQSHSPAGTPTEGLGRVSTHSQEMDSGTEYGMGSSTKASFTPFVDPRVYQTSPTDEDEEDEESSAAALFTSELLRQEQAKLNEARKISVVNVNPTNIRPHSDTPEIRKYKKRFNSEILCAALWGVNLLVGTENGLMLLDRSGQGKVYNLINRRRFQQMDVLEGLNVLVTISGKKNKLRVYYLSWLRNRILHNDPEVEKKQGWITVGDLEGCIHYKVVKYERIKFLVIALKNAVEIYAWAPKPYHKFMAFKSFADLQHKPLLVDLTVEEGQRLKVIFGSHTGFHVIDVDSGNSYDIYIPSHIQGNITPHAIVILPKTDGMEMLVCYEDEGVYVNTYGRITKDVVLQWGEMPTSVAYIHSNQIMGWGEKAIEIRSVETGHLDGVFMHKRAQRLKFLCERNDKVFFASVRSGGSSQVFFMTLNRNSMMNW
Chain of UniProt O60701 (O60701 whole entry, looked up): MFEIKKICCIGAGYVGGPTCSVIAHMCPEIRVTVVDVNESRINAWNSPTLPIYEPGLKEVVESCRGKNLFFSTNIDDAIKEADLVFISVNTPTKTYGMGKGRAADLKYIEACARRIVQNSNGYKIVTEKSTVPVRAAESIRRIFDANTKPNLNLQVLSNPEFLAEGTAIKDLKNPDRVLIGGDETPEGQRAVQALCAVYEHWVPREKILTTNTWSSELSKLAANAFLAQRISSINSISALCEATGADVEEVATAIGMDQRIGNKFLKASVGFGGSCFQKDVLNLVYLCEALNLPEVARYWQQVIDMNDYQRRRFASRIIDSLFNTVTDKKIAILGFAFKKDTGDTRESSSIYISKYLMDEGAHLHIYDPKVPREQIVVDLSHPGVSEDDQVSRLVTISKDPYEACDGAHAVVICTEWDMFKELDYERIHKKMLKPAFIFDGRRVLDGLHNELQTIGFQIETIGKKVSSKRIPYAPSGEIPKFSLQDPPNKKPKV
Chain of UniProt P04818 (P04818 whole entry, looked up): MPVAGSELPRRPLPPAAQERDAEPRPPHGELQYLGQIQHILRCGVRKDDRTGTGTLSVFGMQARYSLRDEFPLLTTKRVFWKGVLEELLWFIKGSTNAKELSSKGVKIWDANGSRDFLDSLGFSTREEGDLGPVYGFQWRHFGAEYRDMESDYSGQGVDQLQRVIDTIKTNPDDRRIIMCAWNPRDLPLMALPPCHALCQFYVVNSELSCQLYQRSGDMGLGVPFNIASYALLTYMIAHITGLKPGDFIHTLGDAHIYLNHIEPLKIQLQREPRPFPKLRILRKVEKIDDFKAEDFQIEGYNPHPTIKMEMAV
Chain of UniProt Q9NUY8 (Q9NUY8 whole entry, looked up): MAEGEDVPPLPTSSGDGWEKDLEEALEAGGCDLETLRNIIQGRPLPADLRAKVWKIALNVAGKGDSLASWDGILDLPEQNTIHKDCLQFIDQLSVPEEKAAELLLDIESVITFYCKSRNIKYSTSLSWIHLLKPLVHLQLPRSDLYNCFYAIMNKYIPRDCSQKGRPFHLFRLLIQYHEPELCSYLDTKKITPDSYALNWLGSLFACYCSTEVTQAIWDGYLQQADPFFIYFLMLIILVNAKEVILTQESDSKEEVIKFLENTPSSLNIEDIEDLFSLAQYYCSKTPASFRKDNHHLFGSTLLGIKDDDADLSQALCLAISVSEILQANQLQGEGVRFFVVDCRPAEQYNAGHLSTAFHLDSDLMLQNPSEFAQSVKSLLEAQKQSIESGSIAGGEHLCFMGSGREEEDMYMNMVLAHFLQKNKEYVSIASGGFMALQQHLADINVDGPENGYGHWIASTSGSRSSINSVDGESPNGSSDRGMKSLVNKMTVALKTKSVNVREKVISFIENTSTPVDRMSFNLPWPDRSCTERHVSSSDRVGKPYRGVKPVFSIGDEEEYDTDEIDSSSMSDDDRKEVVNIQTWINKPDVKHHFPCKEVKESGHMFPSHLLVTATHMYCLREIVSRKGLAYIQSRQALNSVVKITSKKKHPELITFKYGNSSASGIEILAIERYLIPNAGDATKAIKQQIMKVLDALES
Chain of UniProt Q9Y2W6 (Q9Y2W6 whole entry, looked up): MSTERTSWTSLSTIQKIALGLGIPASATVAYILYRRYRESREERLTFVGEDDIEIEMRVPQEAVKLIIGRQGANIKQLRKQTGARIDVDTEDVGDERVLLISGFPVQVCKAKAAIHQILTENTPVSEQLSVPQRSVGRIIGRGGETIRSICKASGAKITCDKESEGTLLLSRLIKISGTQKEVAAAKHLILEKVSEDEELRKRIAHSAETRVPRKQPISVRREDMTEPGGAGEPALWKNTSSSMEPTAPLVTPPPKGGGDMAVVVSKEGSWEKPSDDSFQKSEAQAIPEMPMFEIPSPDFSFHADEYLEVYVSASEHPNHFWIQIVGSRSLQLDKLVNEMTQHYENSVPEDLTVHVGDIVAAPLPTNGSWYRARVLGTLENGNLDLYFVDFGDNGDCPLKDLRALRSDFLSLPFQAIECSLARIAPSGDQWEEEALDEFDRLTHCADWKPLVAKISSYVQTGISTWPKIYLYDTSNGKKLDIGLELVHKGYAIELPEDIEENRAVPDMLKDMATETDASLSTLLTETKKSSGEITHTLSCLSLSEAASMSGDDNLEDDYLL
Chain of UniProt Q9UGJ1 (Q9UGJ1 whole entry, looked up): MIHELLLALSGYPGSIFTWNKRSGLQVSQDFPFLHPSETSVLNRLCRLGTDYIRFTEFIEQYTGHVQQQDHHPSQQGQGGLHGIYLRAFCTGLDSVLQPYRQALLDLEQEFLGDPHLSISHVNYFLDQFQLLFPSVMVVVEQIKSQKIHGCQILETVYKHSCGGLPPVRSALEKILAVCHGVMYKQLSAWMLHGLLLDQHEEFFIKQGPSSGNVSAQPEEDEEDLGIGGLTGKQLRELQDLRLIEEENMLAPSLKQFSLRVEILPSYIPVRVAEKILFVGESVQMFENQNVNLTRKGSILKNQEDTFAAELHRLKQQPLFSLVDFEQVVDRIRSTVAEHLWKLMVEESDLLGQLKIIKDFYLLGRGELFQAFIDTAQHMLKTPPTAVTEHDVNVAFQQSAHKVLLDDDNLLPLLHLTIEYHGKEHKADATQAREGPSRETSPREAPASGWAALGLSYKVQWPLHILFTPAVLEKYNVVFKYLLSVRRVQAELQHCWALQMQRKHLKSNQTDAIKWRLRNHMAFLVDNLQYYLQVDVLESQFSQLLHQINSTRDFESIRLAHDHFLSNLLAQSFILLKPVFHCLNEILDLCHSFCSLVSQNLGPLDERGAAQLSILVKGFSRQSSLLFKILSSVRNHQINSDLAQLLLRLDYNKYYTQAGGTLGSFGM
Chain of UniProt P04183 (P04183 whole entry, looked up): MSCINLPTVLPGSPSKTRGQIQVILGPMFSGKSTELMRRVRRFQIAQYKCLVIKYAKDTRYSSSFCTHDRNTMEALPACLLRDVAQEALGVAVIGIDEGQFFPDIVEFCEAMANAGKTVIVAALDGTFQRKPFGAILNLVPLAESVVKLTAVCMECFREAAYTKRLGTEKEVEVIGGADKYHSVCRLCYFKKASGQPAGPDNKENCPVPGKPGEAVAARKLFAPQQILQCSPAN
Chain of UniProt Q5JUR7 (Q5JUR7 whole entry, looked up): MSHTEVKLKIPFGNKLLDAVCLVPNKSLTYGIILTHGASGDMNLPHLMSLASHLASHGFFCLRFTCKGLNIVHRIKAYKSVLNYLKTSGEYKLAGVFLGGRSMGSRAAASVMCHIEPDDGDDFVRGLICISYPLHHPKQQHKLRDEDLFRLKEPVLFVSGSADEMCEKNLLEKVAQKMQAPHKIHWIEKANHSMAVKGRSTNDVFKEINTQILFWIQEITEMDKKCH

| Target | log2 fold change (erlotinib) | log2 fold change [1] | log2 fold change [2] | log2 fold change [3] | log2 fold change [4] | log2 fold change [5] | log2 fold change [6] | log2 fold change [7] | log2 fold change [8] | log2 fold change (IRAK-1-4 Inhibitor I) | log2 fold change (ibrutinib) | log2 fold change [9] | log2 fold change (ralimetinib) | log2 fold change [10] | log2 fold change [11] | log2 fold change [12] | log2 fold change [13] | log2 fold change [14] | log2 fold change [15] | log2 fold change [16] |
| --- | --- | --- | --- | --- | --- | --- | --- | --- | --- | --- | --- | --- | --- | --- | --- | --- | --- | --- | --- | --- |
| TUBGCP2 isoform 4 (UniProt Q9BSJ2) | 0.036 | -0.048 | 0.012 | 0.025 | 0.014 | -0.005 | -0.029 | -0.014 | 0.004 | -0.041 | -0.001 | 0.042 | -0.007 | -0.016 | -0.006 | 0.011 | -0.023 | 0.035 | 0.048 | -0.017 |
| TUBA1C (UniProt Q9BQE3) | 0.007 | -0.028 | 0.044 | -0.019 | -0.012 | 0.031 | -0.077 | -0.008 | 0.014 | 0.04 | -0.001 | 0.017 | 0.007 | -0.043 | 0.032 | 0.015 | -0.035 | -0.012 | 0.043 | 0.009 |
| TNIK isoform 4 (UniProt Q9UKE5) | -0.015 | -0.037 | -0.035 | 0.119 | 0.003 | 0.125 | 0.244 | 0.113 | -0.031 | -0.019 | 0.008 | 0.374 (active) | -0.024 | -0.005 | 0.046 | -0.013 | -0.019 | 0.186 | -0.012 | -0.068 |
| TPD52L2 isoform 7 (UniProt O43399) | -0.044 | -0.028 | 0.085 | 0.015 | 0 | 0.017 | 0.036 | 0.029 | -0.004 | -0.031 | -0.016 | 0.017 | -0.013 | 0.01 | -0.013 | 0.023 | -0.024 | 0.007 | -0.006 | -0.001 |
| TBC1D23 (UniProt Q9NUY8) | 0.003 | -0.01 | 0.017 | 0.022 | -0.015 | 0.011 | -0.018 | -0.018 | -0.001 | 0 | 0.034 | 0.002 | 0.004 | -0.021 | 0.03 | 0.032 | -0.05 | 0.014 | 0.012 | -0.012 |
| TLE3 isoform 4 (UniProt Q04726) | 0.005 | -0.025 | 0.03 | -0.012 | 0 | 0.016 | -0.002 | -0.006 | 0.029 | -0.016 | -0.002 | -0.01 | 0.003 | -0.005 | 0 | -0.023 | 0.012 | -0.016 | 0.003 | -0.022 |
| TUBGCP4 (UniProt Q9UGJ1) | -0.017 | -0.017 | -0.007 | 0.015 | -0.018 | -0.01 | -0.028 | 0.133 | 0.045 | 0.052 | 0 | -0.051 | 0.052 | -0.037 | 0 | 0.021 | -0.048 | -0.002 | 0.05 | 0.043 |
| TUBB3 (UniProt Q13509) | 0.025 | -0.089 | 0.016 | -0.004 | 0.001 | -0.019 | -0.025 | 0.018 | 0.03 | 0.006 | 0.003 | 0.009 | 0.022 | -0.019 | 0.025 | 0.013 | 0.005 | -0.007 | 0.015 | 0.019 |
| TMOD1 (UniProt P28289) | 0.002 | -0.091 | 0.018 | 0.018 | -0.001 | 0.003 | 0.013 | -0.005 | -0.002 | 0.012 | 0.002 | 0.007 | -0.015 | -0.02 | 0 | -0.004 | 0.006 | 0 | 0.016 | -0.019 |
| TUBA3C (UniProt P0DPH7) | 0.03 | -0.605 | 0.039 | -0.029 | 0.023 | -0.023 | -0.01 | -0.011 | 0.036 | 0.037 | -0.009 | -0.007 | 0.041 | -0.045 | -0.047 | 0.002 | 0.029 | -0.021 | 0.038 | 0.001 |
| TERF2IP (UniProt Q9NYB0) | -0.003 | 0.025 | 0.03 | -0.054 | -0.023 | -0.001 | 0.005 | 0.019 | 0.029 | 0.009 | 0.02 | -0.012 | 0.025 | -0.049 | -0.047 | 0.004 | -0.004 | -0.008 | -0.005 | 0.003 |
| UGDH (UniProt O60701) | 0.002 | 0.046 | -0.02 | -0.009 | 0.02 | -0.041 | -0.051 | -0.004 | -0.052 | -0.053 | 0.02 | 0.02 | 0.085 | -0.004 | -0.004 | 0.019 | 0.215 (active) | -0.037 | 0.058 | 0.031 |
| TYMS (UniProt P04818) | 0.016 | 0.041 | 0.011 | -0.032 | 0.032 | -0.026 | 0.019 | 0.035 | -0.004 | -0.008 | -0.041 | -0.017 | 0.014 | 0.029 | 0.01 | 0.001 | 0.043 | -0.005 | -0.001 | -0.022 |
| TDRKH (UniProt Q9Y2W6) | -0.067 | 0.023 | -0.017 | -0.018 | -0.065 | 0.02 | -0.086 | -0.011 | -0.022 | 0.047 | -0.028 | -0.023 | 0.033 | -0.027 | -0.02 | 0.003 | -0.008 | -0.006 | -0.005 | -0.035 |
| TK1 (UniProt P04183) | 0.003 | -0.112 | 0.036 | -0.001 | 0.028 | -0.003 | 0.021 | 0.013 | 0.017 | 0.008 | 0.004 | -0.004 | 0.023 | -0.022 | -0.029 | 0 | 0.006 | 0.046 | -0.014 | -0.006 |
| TEX30 (UniProt Q5JUR7) | -0.012 | -0.106 | -0.112 | 0.03 | 0.046 | -0.009 | -0.065 | -0.034 | -0.007 | -0.031 | 0.17 | 0.003 | 0.047 | -0.053 | -0.045 | -0.033 | 0.016 | -0.027 | 0.019 | 0.019 |
